Assay outcomes from PubChem BioAssay.
This is a sample that favours compounds with a hit; in the whole collection about 27% have one here.
CYP2C9 activ: CYP2C9 (human) activation; recombinant CYP2C9, luciferin-H conversion, luminescence; hits give high values; factor 1 = untreated enzyme, 0 = blocked; activation factor at 5 µM; 1.4% of 96,000 active;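 active means activation factor of 2 or more for CYP2C9 at a 5 µM dose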;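 further: 0 = sulfaphenazole-blocked wells and 1 = vehicle-only wells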
Target sequence (P11712 whole entry, looked up): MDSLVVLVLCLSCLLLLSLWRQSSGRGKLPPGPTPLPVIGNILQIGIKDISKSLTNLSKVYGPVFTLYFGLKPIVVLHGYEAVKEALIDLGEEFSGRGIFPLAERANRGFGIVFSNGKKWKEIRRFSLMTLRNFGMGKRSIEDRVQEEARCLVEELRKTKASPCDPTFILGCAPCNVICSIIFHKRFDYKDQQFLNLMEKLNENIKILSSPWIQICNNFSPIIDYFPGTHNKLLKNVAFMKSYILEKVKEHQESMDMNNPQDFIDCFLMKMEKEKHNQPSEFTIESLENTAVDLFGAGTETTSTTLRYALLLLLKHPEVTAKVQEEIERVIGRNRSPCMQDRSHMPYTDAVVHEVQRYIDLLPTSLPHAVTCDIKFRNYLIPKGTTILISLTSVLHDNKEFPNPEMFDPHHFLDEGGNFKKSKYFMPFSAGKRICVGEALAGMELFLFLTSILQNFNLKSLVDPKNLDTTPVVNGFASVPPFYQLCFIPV
CYP2C9 inh: inhibitors of human CYP2C9 | P11712 | inhibition, % at 5 µM | CYP2C9 Supersomes, luciferin-H conversion, luminescence | 20% of 96,000 active | AID 777;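 active means blocking of liver enzyme CYP2C9 beyond about 50% at 5 µM, limit read from the data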
sEH inhibitor: inhibitors of human soluble epoxide hydrolase. P34913. recombinant human sEH enzymatic activity assay. inhibition, % at 2 µM. 0.34% of 91,000 active. AID 707; in the data active means inhibition above about 80%
CYP2C19 inhib: human CYP2C19 inhibition; P33261; inhibition, % at 5 µM; 21% of 96,000 active; AID 778; CYP2C19 Supersomes, luciferin-H EGE luminescence, 30 min;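 active means CYP2C19 inhibition above a set limit at 5 µM in the primary screen, cut at about 50% in these data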;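 further: plate controls were negative control wells for no effect and 2.5 mM tranylcypromine positive control for full effect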
sEH act: activators of human soluble epoxide hydrolase; purified human sEH enzymatic activity, activator screen; activation, % at 2 µM; 0.04% of 91,000 active; P34913; in the data active means activation above about 37%
CYP2C19 activ: increases human CYP2C19 enzyme activity. activation factor at 5 µM. P33261. AID 1025. recombinant CYP2C19, luciferin-H EGE luminescence; hits give high values; 0 = fully inhibited enzyme, 1 = untreated enzyme. 96,000 tested, under 10 active;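 active means activation factor of at least 2 at 5 µM in the primary screen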;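 further: 0 = wells with 2.5 mM tranylcypromine and 1 = vehicle-only wells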
* = called active by the depositor; · = no result given.

SMILES | CYP2C9 activ | CYP2C9 inh | sEH inhibitor | CYP2C19 inhib | sEH act | CYP2C19 activ
Cc1ccc(S(=O)(=O)NCCCCCC(=O)Nc2nccs2)cc1 | 0.2 | 80* | 2 | 74* | -1 | 0.3
CCCC(=O)c1c[nH]c(C(=O)NCc2ccco2)c1 | 1 | 4 | 3 | 11 | -2 | 0.9
CCOc1ccc(C(C)=O)cc1COC(=O)C1=COCCO1 | 0.5 | 47 | -8 | 64* | 9 | 0.4
O=C(CN(C(=O)CNC(=O)c1ccco1)c1ccc(Cl)c(Cl)c1)NC1CCCCC1 | 0.1 | 89* | 16 | 86* | -15 | 0.1
COc1ccc(CCNc2oc(COc3ccccc3Cl)nc2C#N)cc1OC | · | · | -8 | · | 7 | ·
Cc1cc(NC(=O)C(C)(C)C)no1 | 1 | -3 | -3 | -3 | 0 | 1
Cc1nn(CC#N)c(=O)n1-c1ccccc1F | 1.1 | -7 | 2 | -1 | -4 | 1
CCc1ccc(C(C(=O)NCc2ccc(OC)cc2)N(CCOC)C(=O)Cc2cccs2)cc1 (stereo not given) | 0.6 | 43 | -7 | 25 | 10 | 0.7
Cc1ccc(/C=C2\Sc3ccccc3C2=O)s1 | 0.3 | 75* | -10 | 94* | 14 | 0.1
Cc1nc2ccccn2c1/C(O)=C1\C(=O)C(=O)N(CCCN(C)C)C1c1ccc(F)cc1 (stereo not given) | · | · | -8 | · | 8 | ·
Cc1cc(Br)c(S(=O)(=O)NCCN2CCOCC2)cc1C | 1.1 | -14 | · | 41 | · | 0.6
CCOC(=O)C(NC(=O)c1ccccc1)(Nc1cc(C)on1)C(F)(F)F (stereo not given) | 0.6 | 39 | -1 | 62* | 2 | 0.4
O=C(COC(=O)C1CC2C=CC1C2)Nc1ccc2c(c1)OC(F)(F)O2 (stereo not given) | · | · | 30 | · | -27 | ·
Cc1cc(C)c(C#N)c(N2CCN(Cc3ccccc3)CC2)n1 | 0.5 | 50* | -12 | 62* | 10 | 0.4
CCOc1ccc2sc(NS(=O)(=O)c3ccc(OC)c(OC)c3)nc2c1 | 0.1 | 92* | 2 | 28 | -4 | 0.7
CCOC(=O)C1=C(C)N=c2sc(=C(C)C)c(=O)n2C1c1ccc(N(C)C)cc1 (stereo not given) | · | · | 10 | · | -8 | ·
Cc1cc(C)n(S(=O)(=O)c2cc(Cl)ccc2Cl)n1 | 1.7 | -66 | -3 | 59* | 2 | 0.4
CSc1nc2n(n1)C(c1ccccn1)C1=C(CC(C)(C)CC1=O)N2 (stereo not given) | 1.1 | -6 | 7 | -1 | -7 | 1
COc1cc(C(=O)Nc2ccccc2N2CCN(S(C)(=O)=O)CC2)cc(OC)c1OC | 0.2 | 79* | -13 | 14 | 12 | 0.9
C=CCc1cccc2cc(C(=O)NCc3cccnc3)c(=O)oc12 | 0.9 | 13 | · | 70* | · | 0.3
Oc1ccccc1N=Nc1nc(-c2ccccc2)c(-c2ccccc2)[nH]1 | 0.5 | 54* | 11 | 24 | -10 | 0.8
CCCCOC(=O)c1ccc(NC(=O)CSc2nncn2C)cc1 | 0.7 | 27 | -4 | 46 | 4 | 0.5
O=C(NCc1cccc(C(F)(F)F)c1)C1CC(c2c(Cl)cccc2Cl)=NO1 (stereo not given) | 0.6 | 43 | 14 | 78* | -13 | 0.2
O=C(CCc1nc(-c2ccccc2F)no1)NC1CCCCC1 | 0.7 | 28 | 18 | 10 | -19 | 0.9
CC(C)NC(=O)c1onc(CSc2cccc(F)c2)c1C(=O)O | 0.7 | 35 | -2 | -1 | 8 | 1
SMILES | CYP2C9 activ | CYP2C9 inh | sEH inhibitor | CYP2C19 inhib | sEH act | CYP2C19 activ
O=C(Nc1cccc(Cl)c1)N1CCN(C/C=C/c2ccccc2)CC1 | 0.4 | 62* | · | 42 | · | 0.6
CSc1cc(C)nc(NC(C)=O)n1 | 1 | -1 | -3 | -2 | 4 | 1
c1ccc(Nc2nc(-c3cccnc3)cs2)nc1 | 1.1 | -5 | · | 11 | · | 0.9
COCCn1c(SCC(=O)Nc2ncc(Cl)c(C)c2Cl)nc2ccccc21 | 0.5 | 47 | 2 | 93* | -1 | 0.1
CCOC(=O)c1ccc(Nc2cc(C)nc(-c3ccccc3O)n2)cc1 | 0.4 | 57* | · | 36 | · | 0.6
CCN=c1scc(-c2ccco2)n1/N=C/c1ccc(O)cc1 | 1.1 | -11 | 16 | 10 | -17 | 0.9
O=C(COc1cc(Cl)ccc1Cl)Nc1nnc(CC(=O)N2CCOCC2)s1 | 0.8 | 20 | 18 | -6 | -17 | 1.1
COc1cccc(CNC(=O)c2ccc3nc[nH]c3c2)c1 | 1.1 | -8 | 17 | 38 | -18 | 0.6
Cc1cccc(-n2nc3c(c2NC(=O)c2ccc(Br)o2)CSC3)c1 | 0.2 | 84* | -4 | -4 | 3 | 1
